Active and inactive are the calls of the source.
What was measured:
[1] = tested on: Plasmodium falciparum Sir2 (PF13_0152, Sir2A); experiment: Plasmodium falciparum Sir2A binding compounds – biochemical, small-molecule microarray, 635 nm fluorescence, primary screen (AID 1098); conditions: fluorescence 635 nm, higher = more signal;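 further: score merges spot fluorescence intensity with its signal-to-noise ratio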
[2] = probe aDKK1 binding to arrayed compounds – biochemical, biotinylated probe, 635/667 nm fluorescence, primary screen (AID 1099); conditions: small-molecule microarray, higher = more signal;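 further: score merges 667nm spot fluorescence with signal to noise across triplicate slides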
[3] = probe aCHRDL2 binding to arrayed compounds – biochemical, biotinylated probe, 635/667 nm fluorescence, primary screen (AID 1100); conditions: small-molecule microarray, higher = more signal
[4] = change in splice reporter luminescence, either direction, cell-based, HEK293, spliceosome inhibition project, primary screen (AID 1101); conditions: HEK293 splicing luciferase reporter, 24 h, higher = more signal, called active from +8 up or from −8 down;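 further: HEK293 cells carrying a splicing-competent luciferase reporter gene; test concentration not given here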
[5] = molecular target: Fibroblast growth factor 10 (Homo sapiens) (UniProt O15520); experiment: compounds binding fibroblast growth factor 10 – biochemical, small-molecule microarray, 635 nm fluorescence, primary screen (AID 1102); conditions: FGF10 binding, fluorescence 635 nm, higher = more signal
Fibroblast growth factor 10 (Homo sapiens), sequence (O15520 whole entry, looked up): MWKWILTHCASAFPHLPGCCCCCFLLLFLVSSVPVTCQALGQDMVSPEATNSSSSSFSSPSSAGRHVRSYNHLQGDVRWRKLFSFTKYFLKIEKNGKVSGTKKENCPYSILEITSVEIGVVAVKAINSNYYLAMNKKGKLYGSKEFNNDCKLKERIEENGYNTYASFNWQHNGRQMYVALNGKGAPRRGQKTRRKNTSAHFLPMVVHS

[6] = tested on: glycogen synthase kinase-3 (GSK3A per assay name; protocol says GSK3B); experiment: compounds binding glycogen synthase kinase-3 – biochemical, small-molecule microarray, 635 nm fluorescence, GSK3A, primary screen (AID 1103); conditions: fluorescence 635 nm, higher = more signal; further: the record names both GSK3A and GSK3B
[7] = molecular target: Epidermal growth factor receptor (Homo sapiens) (UniProt P00533); experiment: compounds binding epidermal growth factor receptor – biochemical, small-molecule microarray, 635 nm fluorescence, primary screen (AID 1104); conditions: EGFR binding, higher = more signal;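 further: score merges 667 nm emission intensity with spot signal to noise over triplicate slides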
Epidermal growth factor receptor (Homo sapiens), sequence (P00533 whole entry, looked up): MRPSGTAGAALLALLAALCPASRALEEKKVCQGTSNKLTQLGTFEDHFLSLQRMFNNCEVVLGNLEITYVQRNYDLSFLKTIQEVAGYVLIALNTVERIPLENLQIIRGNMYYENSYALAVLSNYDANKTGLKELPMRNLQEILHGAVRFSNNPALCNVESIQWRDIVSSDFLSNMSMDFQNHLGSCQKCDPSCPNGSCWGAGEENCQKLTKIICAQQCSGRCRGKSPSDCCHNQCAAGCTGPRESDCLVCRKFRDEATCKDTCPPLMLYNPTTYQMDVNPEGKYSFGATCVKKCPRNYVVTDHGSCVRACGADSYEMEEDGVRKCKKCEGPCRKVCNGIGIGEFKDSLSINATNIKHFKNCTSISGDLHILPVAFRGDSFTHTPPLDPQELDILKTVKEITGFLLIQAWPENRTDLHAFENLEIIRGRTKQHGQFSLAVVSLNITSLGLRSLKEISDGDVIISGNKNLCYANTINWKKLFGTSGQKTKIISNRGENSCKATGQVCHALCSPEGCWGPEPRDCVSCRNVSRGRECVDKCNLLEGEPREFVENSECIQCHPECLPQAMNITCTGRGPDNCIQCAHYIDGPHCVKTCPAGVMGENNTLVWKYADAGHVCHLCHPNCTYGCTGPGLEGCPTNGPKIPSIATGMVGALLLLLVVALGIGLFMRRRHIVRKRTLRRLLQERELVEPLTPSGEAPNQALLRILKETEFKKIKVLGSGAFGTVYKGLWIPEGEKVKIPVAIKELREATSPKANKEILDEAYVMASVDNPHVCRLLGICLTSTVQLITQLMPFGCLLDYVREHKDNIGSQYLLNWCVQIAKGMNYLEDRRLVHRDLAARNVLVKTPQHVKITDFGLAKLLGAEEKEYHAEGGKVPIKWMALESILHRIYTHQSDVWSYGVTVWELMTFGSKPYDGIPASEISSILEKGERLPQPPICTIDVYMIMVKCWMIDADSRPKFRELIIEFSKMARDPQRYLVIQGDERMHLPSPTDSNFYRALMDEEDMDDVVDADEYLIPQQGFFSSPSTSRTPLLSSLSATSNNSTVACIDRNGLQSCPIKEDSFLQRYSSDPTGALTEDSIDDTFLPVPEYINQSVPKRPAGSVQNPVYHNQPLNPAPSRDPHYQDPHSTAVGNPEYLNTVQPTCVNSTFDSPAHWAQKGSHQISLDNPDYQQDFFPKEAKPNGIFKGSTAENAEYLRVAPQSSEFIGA

[8] = molecular target: Follistatin-related protein 3 (Homo sapiens) (UniProt O95633); experiment: compounds binding follistatin-related protein 3 – biochemical, small-molecule microarray, 635 nm fluorescence, primary screen (AID 1105); conditions: FSTL3 binding, higher = more signal;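 further: score merges emission near 667 nm and signal to noise per printed spot across three slides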
Follistatin-related protein 3 (Homo sapiens), sequence (O95633 whole entry, looked up): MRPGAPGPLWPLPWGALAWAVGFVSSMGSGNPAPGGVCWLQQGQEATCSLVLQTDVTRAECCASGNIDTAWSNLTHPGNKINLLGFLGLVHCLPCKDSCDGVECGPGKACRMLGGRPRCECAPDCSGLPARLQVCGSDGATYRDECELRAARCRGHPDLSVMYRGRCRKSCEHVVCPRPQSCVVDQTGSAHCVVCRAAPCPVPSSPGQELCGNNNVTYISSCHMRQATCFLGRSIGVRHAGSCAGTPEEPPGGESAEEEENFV

[9] = molecular target: Dickkopf-related protein 1 (Homo sapiens) (UniProt O94907); experiment: small molecules binding DKK1 protein – biochemical, small-molecule microarray, 635 nm fluorescence scan, primary screen (AID 1106); conditions: higher = more signal;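 further: score merges emission near 667 nm with signal to noise over three replicate slides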
Dickkopf-related protein 1 (Homo sapiens), sequence (O94907 whole entry, looked up): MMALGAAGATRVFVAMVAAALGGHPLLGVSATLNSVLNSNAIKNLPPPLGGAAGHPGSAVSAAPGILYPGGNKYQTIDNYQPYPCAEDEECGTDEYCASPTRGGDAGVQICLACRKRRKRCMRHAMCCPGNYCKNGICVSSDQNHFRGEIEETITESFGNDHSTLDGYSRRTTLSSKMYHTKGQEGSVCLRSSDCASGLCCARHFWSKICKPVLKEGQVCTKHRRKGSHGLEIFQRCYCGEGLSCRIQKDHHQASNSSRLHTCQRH

[10] = tested on: Inhibin beta A chain (activin A); experiment: small molecules binding activin A – biochemical, small-molecule microarray, 635 nm fluorescence scan, primary screen (AID 1107); conditions: INHBA, higher = more signal;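 further: mouse activin A protein probed at 4.33 µg/mL on printed slides; score merges bound-protein fluorescence near 667 nm with spot signal-to-noise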
[11] = tested on: Human papillomavirus type 1a protein E7 (residues 44-93); experiment: small molecules binding HPV E7 44-93 – biochemical, small-molecule microarray, residues 44-93, 635 nm fluorescence, primary screen (AID 1108); conditions: fluorescence 635 nm, higher = more signal;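 further: E7 fragment applied at 1 µg/mL in TBST for 1 h at 4 C; score combines spot fluorescence with its signal to noise ratio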
[12] = hepatitis C replication reporter changes, two-sided – Huh7 cells, luciferase reporter, HCV replication inhibitor project, primary screen (AID 1109); conditions: Huh7 HCV replicon luciferase reporter, 48 h; higher = more signal;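 further: huh7 hepatoma cells harbouring a luciferase neomycin HCV replicon reporter; luciferase luminescence as measure of HCV replicon replication; test concentration not given here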
[13] = molecular target: Left-right determination factor 2 (Homo sapiens) (UniProt O00292); experiment: small molecules binding LEFTY2 protein – biochemical, small-molecule microarray, 635 nm fluorescence scan, primary screen (AID 1110); conditions: higher = more signal
Left-right determination factor 2 (Homo sapiens), sequence (O00292 whole entry, looked up): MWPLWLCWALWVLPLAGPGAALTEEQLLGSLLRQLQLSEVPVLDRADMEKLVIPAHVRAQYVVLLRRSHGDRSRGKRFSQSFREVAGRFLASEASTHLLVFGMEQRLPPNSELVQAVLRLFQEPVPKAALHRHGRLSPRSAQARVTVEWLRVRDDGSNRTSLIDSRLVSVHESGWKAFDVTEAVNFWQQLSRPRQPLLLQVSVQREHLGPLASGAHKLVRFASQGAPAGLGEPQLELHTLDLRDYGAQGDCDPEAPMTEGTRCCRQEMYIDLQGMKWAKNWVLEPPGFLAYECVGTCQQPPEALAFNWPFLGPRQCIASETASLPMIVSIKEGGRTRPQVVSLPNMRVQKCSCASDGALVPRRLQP

[14] = molecular target: Calmodulin-1 (Homo sapiens) (UniProt P0DP23); experiment: small molecules binding calmodulin-1 with EGTA – biochemical, small-molecule microarray, Cy5-labelled CALM1, profiling panel (AID 1111); conditions: Cy5-CALM1 binding fluorescence, higher = more signal;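 further: labelled calmodulin applied in Tris saline Tween buffer holding calcium plus EGTA and DTT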
[15] = molecular target: Calmodulin-1 (Homo sapiens) (UniProt P0DP23); experiment: small molecules binding Ca-loaded calmodulin-1 – biochemical, small-molecule microarray, Cy5-labelled CALM1, plus calcium, artefact control for SMM control-protein annotation, profiling panel (AID 1112); conditions: Cy5-CALM1 binding fluorescence, higher = more signal;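 further: score merges spot fluorescence with signal to noise from triplicate slides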
[16] = probe aWnt5a binding to arrayed compounds – biochemical, biotinylated probe, 635/667 nm fluorescence, primary screen (AID 1113); conditions: small-molecule microarray, higher = more signal;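 further: score merges 667 nm fluorescence intensity with signal-to-noise per printed feature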
[17] = probe aShh binding to arrayed compounds – biochemical, biotinylated probe, 635/667 nm fluorescence, primary screen (AID 1114); conditions: small-molecule microarray, higher = more signal;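 further: probe is biotin-labelled aShh protein from a stem cell growth factor screen; measures binding of labelled protein to compounds printed on the slide; score merges feature fluorescence at 667 nm with signal-to-noise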
[18] = probe aNog binding to arrayed compounds – biochemical, biotinylated probe, 635/667 nm fluorescence, primary screen (AID 1115); conditions: small-molecule microarray, higher = more signal;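 further: probe is biotinylated aNog protein used at 0.15 µg/mL for 1 h at 4 C; z-score combines 667 nm fluorescence of each spot with its signal to noise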
[19] = molecular target: Torsin-1A-interacting protein 1 (Homo sapiens) (UniProt Q5JTV8); experiment: compound microarray binding of lysate hLAP1 – cell lysate, small-molecule microarray, COS7 lysate, 635/667 nm fluorescence, primary screen (AID 1116); conditions: 635 nm fluorescence, higher = more signal
Torsin-1A-interacting protein 1 (Homo sapiens), sequence (Q5JTV8 whole entry, looked up): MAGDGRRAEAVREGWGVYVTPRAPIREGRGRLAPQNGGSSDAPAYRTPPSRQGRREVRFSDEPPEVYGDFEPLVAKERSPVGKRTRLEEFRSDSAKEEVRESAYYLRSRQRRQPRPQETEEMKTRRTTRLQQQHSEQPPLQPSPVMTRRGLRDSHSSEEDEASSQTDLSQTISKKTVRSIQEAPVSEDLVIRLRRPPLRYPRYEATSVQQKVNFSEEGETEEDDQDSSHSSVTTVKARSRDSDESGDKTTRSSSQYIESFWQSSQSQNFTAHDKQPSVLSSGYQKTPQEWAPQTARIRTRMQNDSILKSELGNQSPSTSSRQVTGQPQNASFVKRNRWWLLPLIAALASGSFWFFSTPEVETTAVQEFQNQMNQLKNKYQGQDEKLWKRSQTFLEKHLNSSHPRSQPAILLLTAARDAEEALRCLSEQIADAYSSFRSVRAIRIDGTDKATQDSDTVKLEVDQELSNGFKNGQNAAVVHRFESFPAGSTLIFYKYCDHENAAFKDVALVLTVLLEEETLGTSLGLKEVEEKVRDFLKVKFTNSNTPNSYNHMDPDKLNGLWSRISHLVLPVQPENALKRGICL

[20] = molecular target: Alpha-bungarotoxin (Bungarus multicinctus) (UniProt P60615); experiment: compounds binding labelled alpha-BTX control protein – biochemical, small-molecule microarray, Alexa647 label, 635/667 nm fluorescence, artefact control for SMM control protein annotation, profiling panel (AID 1117); conditions: alpha-BTX-A647 binding fluorescence, higher = more signal
Alpha-bungarotoxin (Bungarus multicinctus), sequence (P60615 whole entry, looked up): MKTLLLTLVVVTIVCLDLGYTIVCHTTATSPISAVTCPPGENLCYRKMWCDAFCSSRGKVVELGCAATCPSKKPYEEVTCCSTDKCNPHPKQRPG

| SMILES | composite z-score [1] | composite z-score [2] | composite z-score [3] | z-score [4] | composite z-score [5] | composite z-score [6] | composite z-score [7] | composite z-score [8] | composite z-score [9] | composite z-score [10] | composite z-score [11] | z-score [12] | composite z-score [13] | composite z-score [14] | composite z-score [15] | composite z-score [16] | composite z-score [17] | composite z-score [18] | composite z-score [19] | composite z-score [20] |
| --- | --- | --- | --- | --- | --- | --- | --- | --- | --- | --- | --- | --- | --- | --- | --- | --- | --- | --- | --- | --- |
| COc1ccc(CCNC(=O)[C@@]2(Sc3ccc(C)cc3)CC(=O)N(Cc3cc(C(F)(F)F)cc(C(F)(F)F)c3)[C@@H]2c2ccc(CO)cc2I)cc1 | 1.15 | 0.277 | 0.901 | -0.871 (inactive) | -0.447 | -0.223 | -1.06 | -0.0666 | -0.744 | 0.533 | 1.27 | -1.89 | -1.07 | 0.435 | -0.45 | -0.0869 | 0.23 | -0.0592 | 0.282 | 1.73 |
| CCCCC(=C=CC[C@@H](O)c1ccc(OCCO)cc1)C[C@@H](O)COCc1ccccc1 | 1.27 | -0.338 | -0.212 | -0.784 (inactive) | 1.01 | -0.0016 | -0.3 | 0.245 | 0.111 | 0.856 | -0.548 | -1.45 | 0.141 | -0.686 | -0.244 | 0.0044 | 0.0796 | -0.213 | 1.89 | -0.324 |
| COc1ccc(NN2C(C(O)c3ccccn3)C=CC3C(=O)N(C4CCCCC4)C(=O)C32)cc1 (stereo not given) | 1.31 | 0.2 | 0.862 | -1.44 (inactive) | 0.962 | 1.25 | 0.224 | 1.16 | -0.39 | 0.627 | 1.41 | -0.602 | -0.188 | 1.58 | 0.37 | 0.0391 | 0.0875 | 1.17 | 0.766 | 0.887 |
| COc1ccc(C#Cc2ccc3c(c2)[C@]2(C(=O)N3)[C@H](C(=O)N3CCc4cc(OC)c(OC)cc4C3)[C@H]3C(=O)O[C@H](c4ccccc4)[C@H](c4ccccc4)N3[C@@H]2c2ccc(O)cc2)cc1 | 0.822 | -0.29 | -0.178 | -0.00287 (inactive) | 0.851 | 1.29 | 0.537 | 0.957 | 0.513 | -0.214 | 1.38 | -1.21 | 0.388 | 1.22 | 0.06 | -0.122 | -0.0243 | 0.272 | 0.0204 | 1.04 |
| CCCNC(=O)[C@@]1(c2ccc([N+](=O)[O-])cc2)CC(=O)N(C2CCCCC2)[C@@H]1c1ccc(CO)cc1I | 1.51 | 0.57 | 0.796 | -0.68 (inactive) | 0.841 | 0.705 | 0.297 | 0.532 | 0.214 | -0.406 | 0.198 | -2.64 | -0.101 | 0.647 | 0.587 | 0.108 | 0.166 | 1.44 | 1.33 | 1.6 |
| COc1ccc([Si](C)(C)[C@H]2[C@H](CCn3cc([C@H](O)c4ccccc4)nn3)O[C@@]3(C(=O)N(Cc4cccc(N5C(=O)c6cccc7cccc5c67)c4)c4ccccc43)[C@@H]2C)cc1 | 0.661 | -0.0526 | 0.837 | -0.762 (inactive) | -0.718 | -1.22 | -1.04 | -1.4 | -1.66 | -0.456 | -0.56 | -2.67 | -0.823 | 0.419 | 1.13 | -0.175 | -0.2 | 0.206 | -0.0061 | -1.02 |
| O=C1O[C@@H](c2ccccc2)[C@@H](c2ccccc2)N2[C@@H](c3ccccc3OCCO)[C@]3(C(=O)Nc4ccccc43)[C@@H](C(=O)NC[C@H](O)c3ccccc3)[C@H]12 | 1.11 | 0.597 | 0.76 | -1.66 (inactive) | -0.369 | 0.342 | -0.528 | 0.0805 | -0.547 | -0.189 | 0.705 | -3.3 | -0.555 | 1.08 | 0.845 | -0.152 | 0.0557 | -0.0161 | 1.35 | -0.327 |
| CC1CC/C=C\[C@H]2OC34C=CCN(c5ccc6ccccc6c5)C(=O)[C@H]3N(C(CO)C(C)C)C(=O)[C@@H]4C2C(=O)O1 (stereo not given in full) | 0.675 | -0.305 | 0.623 | 6.6e-05 (inactive) | -0.209 | -0.176 | -0.56 | -0.163 | -0.495 | 1.2 | -0.546 | -0.957 | -0.854 | -0.822 | -0.419 | -0.169 | -0.164 | -0.267 | -0.203 | 0.462 |
| O=C1NC(=O)C2C1C=CC(C(O)c1ccc(Br)cc1)N2Nc1ccccn1 (stereo not given) | 0.246 | 0.71 | 0.662 | -0.141 (inactive) | 0.557 | 0.389 | 0.12 | 0.28 | 1.27 | 1.37 | -0.444 | 0.233 | 0.727 | -0.156 | -0.435 | 0.149 | 0.254 | 0.356 | 0.531 | 0.22 |
| NC(N)=NCc1cn(CCc2c[nH]c3ccccc23)nn1 | 0.689 | 0.0191 | -0.865 | -0.443 (inactive) | 0.479 | 1.18 | 0.699 | 1.12 | 1.6 | 0.307 | 0.712 | -1.66 | 1.23 | -0.732 | -1 | -0.114 | 0.0141 | -0.158 | 0.615 | 0.755 |
| COC1(C)CN(Cc2ccccc2Br)[C@H](/C=C/c2ccccc2)[C@H](Cc2ccccc2)O1 (stereo not given in full) | -0.525 | -0.383 | -0.0981 | -0.792 (inactive) | -0.258 | -0.629 | -0.383 | -0.478 | -1.04 | -0.19 | -0.579 | -1.58 | -0.137 | -0.0755 | -0.412 | -0.176 | -0.291 | -0.169 | -0.631 | -0.0462 |

Source: PubChem BioAssay
